Compounds with a hit are over-represented: about 3.4% of the library has one in this group of screens.
proKLK7 act: proKLK7 (human) activation, primary screen; P49862; purified proKLK7, EDANS-DABCYL substrate fluorescence; 100% is mature enzyme control, 0% vehicle; activation, % at 7 µM; 370,000 tested, 0.9% active; AID 652039;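 active = activation above the mean of all tested compounds plus 3 SD, computed per campaign excluding outliers beyond control limits, cut at about 13% in these data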
ADAM17 inh: inhibits human ADAM17; 370,000 tested, 0.83% active; P78536; recombinant ADAM17, EDANS/DABCYL FRET peptide cleavage; AID 720648; inhibition, % at 6.95 µM;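 active = inhibition above the mean of compounds lying between control limits plus 3 SD, set per campaign, cut at about 8.5% in these data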;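 also: 0% = DMSO-only wells as the low control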
ADAM10 inh: inhibits human ADAM10 | O14672 | inhibition, % at 7 µM | recombinant ADAM10, EDANS/DABCYL FRET peptide cleavage, 3 h | AID 720582 | 370,000 tested, 0.62% active;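 active = inhibition above a per-campaign cutoff equal to the mean of compounds falling between control-based bounds plus 3 SD, cut at about 20% in these data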;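 also: 0% = DMSO wells while the 100% control is not disclosed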
Target sequence (O14672 214-748 limits assumed): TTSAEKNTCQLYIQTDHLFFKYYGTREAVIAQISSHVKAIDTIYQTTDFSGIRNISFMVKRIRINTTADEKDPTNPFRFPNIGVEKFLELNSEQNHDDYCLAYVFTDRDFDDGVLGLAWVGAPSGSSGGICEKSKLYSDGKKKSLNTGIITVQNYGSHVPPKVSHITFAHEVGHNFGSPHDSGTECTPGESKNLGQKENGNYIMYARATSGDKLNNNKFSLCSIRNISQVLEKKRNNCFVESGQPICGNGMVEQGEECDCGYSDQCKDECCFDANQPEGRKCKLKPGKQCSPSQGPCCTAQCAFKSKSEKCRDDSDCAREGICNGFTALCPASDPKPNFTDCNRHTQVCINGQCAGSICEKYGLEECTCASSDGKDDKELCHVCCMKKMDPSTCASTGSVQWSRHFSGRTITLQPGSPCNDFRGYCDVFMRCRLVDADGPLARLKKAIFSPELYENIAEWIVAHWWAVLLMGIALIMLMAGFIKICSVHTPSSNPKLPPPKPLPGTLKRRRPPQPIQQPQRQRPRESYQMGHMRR
HGIII-sPLA2 inh: Inhibits HGIII-sPLA2 liposome hydrolysis, primary screen; Q9NZ20; QFRET BODIPY PC-A2 liposome hydrolysis, fluorescence; inhibition, % at 12.2 µM; 370,000 tested, 0.56% active; AID 743126;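 active = inhibition above mean plus 3 SD of compounds lying within the high and low control bounds, cut at about 19% in these data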;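 also: 0% = median of test compound wells and 100% = no enzyme DMSO wells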
PLCb3 inh: blocks human PLC-beta3 enzyme activity. inhibition, % at 12.2 µM. Q01970. Purified PLC-beta3, fluorogenic substrate, fluorescence. 370,000 tested, 0.18% active. AID 720704; in the data active = inhibition above about 11%;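 also: 0% = median of compound wells on plate and 100% = full blocker control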
PLCg1 inh: PLC-gamma1 (human) inhibition, primary screen. P19174. purified PLC-gamma1, fluorogenic substrate, fluorescence. inhibition, % at 12.2 µM. 370,000 tested, 0.84% active. AID 720700
PLCg1 ctr: counter-screen for PLC-beta3 inhibitors: inhibitors of human PLC-gamma1; shares compounds with PLCg1 inh; purified PLC-gamma1, fluorogenic substrate, fluorescence; inhibition, % at 12.3 µM; 3,300 tested, 3.1% active
PLCbeta3 conf: human PLC-beta3 inhibition, confirmation | shares compounds with PLCg1 inh | purified PLC-beta3, fluorogenic substrate fluorescence | inhibition, % at 12.3 µM | 3,300 tested, 1% active | AID 743261; in the data active = inhibition above about 11%
The depositor's hits bear a star; i = inactive; / = not tested or not shown. Rule as the data show it, unless noted: active = inhibition above about 9.5%; inactive = the rest.

SMILES	proKLK7 act	ADAM17 inh	ADAM10 inh	HGIII-sPLA2 inh	PLCb3 inh	PLCg1 inh	PLCg1 ctr	PLCbeta3 conf
COc1ccc(NS(=O)(=O)Cc2ccccc2Cl)cn1	0.3	2.2	12.0	3.6	3.2	12.1*	-0.9	5.1
CCCCc1c(-c2ccccc2OC)ncn1Cc1ccc(C(C)(C)C)cc1	0.2	0.6	11.0	0.0	-1.6	-0.1	/	/
CCOC(=O)c1sc2nc(N3CCOCC3)c3c(c2c1N)CCC3	-70.2	i	i	2.3	i	i	/	/
CCOc1ccccc1C(=O)NCC(=O)NCCc1ccc(S(N)(=O)=O)cc1	0.3	1.6	17.2	9.8	1.9	10.0*	-5.7	-0.9
c1ccc2c(C3OCC4(CCCC4)CO3)cccc2c1	0.7	4.2	-9.4	5.4	2.4	9.6*	-1.3	-2.4
O=C1CCN(Cc2ccc(O)cc2)CCN1[C@H](CO)c1ccccc1	0.5	0.0	1.7	0.0	3.8	9.7*	-1.9	-0.9
COc1ccc(N2CCN(C(=O)CNC(=O)Cc3ccccc3)CC2)cc1	-0.1	-1.9	-12.3	10.3	-11.8	10.1*	-4.8	-2.2
COc1ccc(OCc2ccc(C(=O)O)cc2)cc1	-0.2	-1.2	7.8	7.7	3.0	9.9*	-3.5	-2.1
CCCCCCCCN1C(=O)[C@@H](CC(=O)NCCc2ccccc2OC)C[C@@]2(C(=O)OC)C1=C[C@H](COCc1ccccc1)O[C@@H]2C	0.4	-4.6	-4.5	-14.3	-5.8	-5.2	/	/
Cc1ccc(-n2c(SCC(=O)c3ccc4ccccc4c3)nnc2-c2cccnc2)cc1	0.0	-0.6	-1.9	-30.9	-4.5	-3.7	/	/
O=C(Nc1ccccc1C(=O)NCC1CCCO1)c1ccccc1 (configuration not stated)	0.6	2.0	4.2	-1.6	2.4	3.3	/	/
CN(C)S(=O)(=O)c1cccc(C(=O)NCC(C)(C)CNC(=O)c2cccc(S(=O)(=O)N(C)C)c2)c1	0.7	2.6	6.8	-6.0	-2.2	9.9*	7.9	1.7
O=C(NCCN1C(=O)CSC1=O)C1CC(=O)N(c2ccccc2)C1 (configuration not stated)	-0.6	-3.5	-4.8	6.5	1.8	10.2*	-5.9	-0.8
CC(C)(C)c1ccc(OC(=O)c2ccc3snnc3c2)cc1	0.3	6.4	10.5	-5.3	1.8	10.2*	0.3	4.5
CCCCn1c(CCCNC(=O)c2ccco2)nc2ccccc21	0.0	-1.7	2.7	2.1	3.9	12.1*	-6.2	-5.5
NC(=O)c1ccc(Nc2nnc(-c3ccc(O)cc3)c3ccccc23)cc1	4.1	-18.6	-30.9	-6.5	-497.5	-358.0	/	/
COC(=O)c1cc(-c2ccc(C)cc2)n[nH]1	0.1	4.6	14.8	-4.6	3.7	10.2*	-6.3	-3.5
COCCCN=Cc1c(-c2ccccc2)[nH]n(-c2nc3ccccc3s2)c1=O	0.3	-3.2	-1.7	-15.2	-1.6	4.7	/	/
CC1CCCCN1C(=O)c1ccccc1OC1CCN(S(C)(=O)=O)CC1 (configuration not stated)	-0.3	2.4	7.3	-4.2	3.1	9.5*	-6.2	-7.3
O=C(COC(=O)c1ccccc1O)NCCc1c[nH]c2ccccc12	3.0	-2.7	-12.1	-67.5	-8.2	-1.9	/	/
CC(=O)Nc1ccc(NC(=O)CCCSc2nc3ccccc3[nH]2)cc1	0.2	2.6	2.4	6.4	1.6	12.5*	5.2	5.0
COc1ccccc1N1CCN(C(c2cccs2)C(C)NC(=O)c2ccco2)CC1 (configuration not stated)	0.4	-3.5	-4.8	0.5	-5.7	2.5	/	/
Cc1cccc(N2CCN(CC3CCCCC3)CC2)c1C	-0.5	-0.3	0.6	3.4	-4.3	-4.1	/	/
Nc1nccc2c1ncn2C1OC(CO)C(O)C1O (configuration not stated)	0.1	3.7	10.2	1.7	12.4*	12.4*	-2.2	-0.5
CCOC(=O)c1ccc(NC(=O)CSc2nnc(SCc3cccc4ccccc34)s2)cc1	-0.2	3.0	8.0	-1.2	8.7	12.1*	-4.8	-6.6
SMILES	proKLK7 act	ADAM17 inh	ADAM10 inh	HGIII-sPLA2 inh	PLCb3 inh	PLCg1 inh	PLCg1 ctr	PLCbeta3 conf
C=CCN(C(=O)[C@@H](CCCC)[C@@H](O)c1ccc(C(C)=O)cc1)c1ccccc1	0.6	0.5	2.9	-10.9	1.0	0.2	/	/
O=C1C(N2CCOCC2)=Cc2cccc3cccc1c23	-1.2	-13.6	-45.9	-69.5	-159.6	-111.2	/	/
CCOC(=O)C1CCCN(C(=O)c2ccc3c(c2)CCO3)CC1 (configuration not stated)	-0.2	2.8	1.2	-0.8	0.7	2.7	/	/
O=C(Nc1cccc(C(F)(F)F)c1)c1csc(COCCO)n1	-0.5	-5.4	-10.9	7.2	4.8	1.5	/	/
O=C(c1cc2ccccc2cc1O)N1CCN(c2cccc(Cl)c2)CC1	-3.5	1.0	9.8	-62.5	-112.7	-117.8	/	/
Cc1ccc(OC(=O)C2CCN(C(=O)c3ccccc3C)CC2)c(Br)c1	0.6	7.2	-10.7	-15.9	-0.3	10.8*	-3.6	-5.2
CCCCCn1nnnc1C1(C)CN(S(C)(=O)=O)CC(=O)N1Cc1ccco1 (configuration not stated)	-0.8	1.1	0.2	-3.4	1.8	-0.9	/	/
COc1ccc(N(CC(=O)Nc2cc(Cl)ccc2C)S(=O)(=O)c2c(C)n[nH]c2C)cc1	-1.1	3.0	15.5	2.7	-2.7	12.9*	2.5	3.8
Cc1cc(C)cc(C(=O)OCCN2CCN(C3CN(Cc4cn(Cc5ccccc5F)nn4)S(=O)(=O)C3)CC2)c1 (configuration not stated)	0.4	-7.4	-6.7	1.5	-5.8	-1.3	/	/
CCCc1nnc(NC(=O)CCC(=O)N2CCN(Cc3ccc(C)cc3C)CC2)s1	-0.7	-4.7	-5.2	-10.9	-9.9	-0.9	/	/
COc1ccc(S[C@]2(C(=O)NC(C)C)CC(=O)N[C@@H]2c2ccc(OC)cc2)cc1	0.5	-2.2	-3.8	7.5	-2.5	0.8	/	/
Cc1ccc(N2CC(C(=O)OCC(=O)NNC(=O)c3ccccc3)CC2=O)cc1 (configuration not stated)	0.3	-2.5	-1.8	5.8	-4.0	10.7*	3.0	2.8
